Assay results reported in PubChem BioAssay (NCI).
This is part of a sample that, as a whole, favours compounds with a hit. Of some 83,000 tested, about 20% had one in any assay.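 Note: values are percent growth. 100 is the growth of untreated cells, values between 100 and 0 indicate rising inhibition; between -100 and 0 indicates cell death.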 Values without a mark were called inactive. The source made the active and inactive calls. The calls were made as follows: active = growth percent below 10; inactive = the rest.

Key:
Assay in all cases: NCI-60 one-dose screen, 48 h (100 = growth as untreated, 0 = no growth, -100 = all killed)
Settings in all cases: 10 µM unless noted
[1] = test system: HCT-15 colon
[2] = test system: HT29 colon
[3] = test system: SNB-75 CNS
[4] = test system: SNB-19 CNS
[5] = test system: U251 CNS
[6] = test system: PC-3 prostate
[7] = test system: SK-MEL-5 melanoma
[8] = test system: UACC-62 melanoma
[9] = test system: LOX IMVI melanoma
[10] = test system: SK-MEL-28 melanoma

SMILES: COc1cc(C2c3cc(OC(C)=O)c(OC)cc3CC3C(=O)OCC32)ccc1OC(C)=O (stereo not given)
- growth [1]: 104%
- growth [2]: 97.6%
- growth [3]: 94.5%
- growth [4]: 116%
- growth [5]: 92.6%
- growth [6]: 68.3%
- growth [7]: 109%
- growth [8]: 103%
- growth [9]: 103%
- growth [10]: 122%

SMILES: CCOC(=O)c1cc(C)n(-c2ccc(C(=O)O)cc2)c1C
- growth [1]: 24.8%
- growth [2]: 37.8%
- growth [3]: 130%
- growth [4]: 94.5%
- growth [5]: 96.3%
- growth [6]: 83.3%
- growth [7]: 92%
- growth [8]: 86.7%
- growth [9]: 80.2%
- growth [10]: 127%

SMILES: O=S(=O)(Nc1ccc(F)cc1F)c1ccc(-c2cnc(C3CC3)o2)cc1
- growth [1]: 23.7%
- growth [2]: 14%
- growth [3]: -13.1% (active)
- growth [4]: 46.5%
- growth [5]: 26.6%
- growth [6]: 42.5%
- growth [7]: 6.16% (active)
- growth [8]: 27.4%
- growth [9]: 41.5%
- growth [10]: 63.5%

SMILES: O=C(/C=C/c1cccc(Cl)c1)c1ccc(Nc2nc(Nc3ccc(F)cc3)nc(Nc3ccc(Cl)cc3)n2)cc1
- growth [1]: 101%
- growth [2]: 108%
- growth [3]: 95.7%
- growth [4]: 118%
- growth [5]: 112%
- growth [6]: 98.8%
- growth [7]: 90.7%
- growth [8]: 108%
- growth [9]: 104%
- growth [10]: 112%

SMILES: N#CC1=C(N)Oc2c(ccc3ccccc23)C1c1ccccc1 (stereo not given)
- growth [1]: 8.12% (active)
- growth [2]: -2.07% (active)
- growth [3]: 35.6%
- growth [4]: 26.6%
- growth [5]: 9.37% (active)
- growth [6]: 6.19% (active)
- growth [7]: 4.54% (active)
- growth [8]: 26.9%
- growth [9]: 7.97% (active)
- growth [10]: 49.4%

SMILES: Cn1ccc(=O)c(C(=O)Nc2nsc3ccc([N+](=O)[O-])cc23)c1
- growth [1]: 54.9%
- growth [2]: 68.2%
- growth [3]: 72.1%
- growth [4]: 91.3%
- growth [5]: 63.1%
- growth [6]: 56.8%
- growth [7]: 87.4%
- growth [8]: 32.6%
- growth [9]: 51.3%
- growth [10]: 78.3%

SMILES: CCCCCCC12CCC(=O)N1CCc1cncn12 (stereo not given)
- growth [1]: 102%
- growth [2]: 100%
- growth [3]: 116%
- growth [4]: 105%
- growth [5]: 100%
- growth [6]: 98.3%
- growth [7]: 99.1%
- growth [8]: 95.6%
- growth [9]: 102%
- growth [10]: 112%

SMILES: CCCOC(=O)Nc1nc2ccc(SCC(C)C)cc2s1
- growth [1]: 26.6%
- growth [2]: 15.9%
- growth [3]: 28.6%
- growth [4]: 53.9%
- growth [5]: 49.2%
- growth [6]: 45.9%
- growth [7]: 27.6%
- growth [8]: 18.9%
- growth [9]: 40.8%
- growth [10]: 64.9%

SMILES: COc1cc2c(c(OC)c1OC)CCC(c1cccc(C(=O)Nc3cccc(Cl)c3)c1)O2 (stereo not given)
- growth [1]: 75.2%
- growth [2]: 63.6%
- growth [3]: 63.7%
- growth [4]: 76.5%
- growth [5]: 72.4%
- growth [6]: 34%
- growth [7]: 63%
- growth [8]: 53.4%
- growth [9]: 65.2%
- growth [10]: 78.1%

SMILES: O=C1c2ccccc2-c2c1c1c(=O)[nH]c3ccccc3c1n2Cc1ccccc1
- growth [1]: 84.5%
- growth [2]: 75.6%
- growth [3]: 70.8%
- growth [4]: 68.7%
- growth [5]: 68.6%
- growth [6]: 74%
- growth [7]: 60.6%
- growth [8]: 53.8%
- growth [9]: 82.7%
- growth [10]: 85.7%

SMILES: N#Cc1nc(-c2ccccc2)oc1S(=O)(=O)N1CCN(c2ccccc2)CC1
- growth [1]: 44.2%
- growth [2]: 86.5%
- growth [3]: 66.7%
- growth [4]: 99.6%
- growth [5]: 98.9%
- growth [6]: 94.9%
- growth [7]: 90%
- growth [8]: 84.4%
- growth [9]: 39.7%
- growth [10]: 106%

SMILES: O=C(Nc1ccc(Oc2cccc(Cl)c2)c(Cl)c1)c1cccnc1
- growth [1]: 36.8%
- growth [2]: 8.57% (active)
- growth [3]: -23.2% (active)
- growth [4]: 41.3%
- growth [5]: 23.9%
- growth [6]: 14.9%
- growth [7]: 14.5%
- growth [8]: 37.6%
- growth [9]: 51.7%
- growth [10]: 63.8%

SMILES: C=CC(=O)N1CCN(c2cccc(Oc3nccc(Nc4nnc(-c5ccc(Br)cc5)s4)n3)c2)CC1
- growth [1]: 40.3%
- growth [2]: 53.1%
- growth [3]: 69.3%
- growth [4]: 57.3%
- growth [5]: 56.8%
- growth [6]: 61.1%
- growth [7]: 42.7%
- growth [8]: 37%
- growth [9]: 59%
- growth [10]: 67.1%

SMILES: CC(=O)N1N=C(c2ccc(C(F)(F)F)c(F)c2)CC1c1[nH]c(C)c(C(=O)NCC(F)(F)F)c1C (stereo not given)
- growth [1]: 95.3%
- growth [2]: 78.5%
- growth [3]: -8.37% (active)
- growth [4]: 47.9%
- growth [5]: 78.8%
- growth [6]: 70.8%
- growth [7]: 81.7%
- growth [8]: 87.7%
- growth [9]: 71.5%
- growth [10]: 69.8%

SMILES: Cc1cc(C)c2c(c1)N(C)c1ncnc(-n3cnc4cc(C)ccc43)c1CC2C (stereo not given)
- growth [1]: 23.4%
- growth [2]: 0.933% (active)
- growth [3]: 29.1%
- growth [4]: 35.7%
- growth [5]: 14.6%
- growth [6]: 20.9%
- growth [7]: 8.49% (active)
- growth [8]: 30.7%
- growth [9]: 46.5%
- growth [10]: 62.9%

SMILES: COc1ccccc1NC(=O)N=Nc1c(O)[nH]c2ccccc12
- growth [1]: 94.4%
- growth [2]: 105%
- growth [3]: 82.7%
- growth [4]: 89.7%
- growth [5]: 97.3%
- growth [6]: 89.7%
- growth [7]: 94.1%
- growth [8]: 79.2%
- growth [9]: 98.2%
- growth [10]: 104%

SMILES: CS(=O)(=O)Nc1cc(-c2ccc3ncnc(Nc4ccc5c(cnn5Cc5cccc(F)c5)c4)c3c2)cnc1Cl
- growth [1]: 46.9%
- growth [2]: 5.83% (active)
- growth [3]: -13.9% (active)
- growth [4]: 22.2%
- growth [5]: 9.46% (active)
- growth [6]: 10.9%
- growth [7]: -68.3% (active)
- growth [8]: -8.95% (active)
- growth [9]: -44.8% (active)
- growth [10]: -12.6% (active)

SMILES: CC(C)(Sc1cc(C(C)(C)C)c(O)c(C(C)(C)C)c1)Sc1cc(C(C)(C)C)c(OC(=O)CCCC(=O)O)c(C(C)(C)C)c1
- growth [1]: 27.8%
- growth [2]: 40.8%
- growth [3]: 112%
- growth [4]: 57.1%
- growth [5]: 47.1%
- growth [6]: 33.9%
- growth [7]: 54.1%
- growth [8]: 26.1%
- growth [9]: 59%
- growth [10]: 70.6%

SMILES: CCC(=O)Oc1ccc(-c2ccccc2)cc1Br
- growth [1]: 105%
- growth [2]: 101%
- growth [3]: 95.1%
- growth [4]: 112%
- growth [5]: 103%
- growth [6]: 95.4%
- growth [7]: 98.3%
- growth [8]: 109%
- growth [9]: 107%
- growth [10]: 110%

SMILES: CSc1oc(C)nc1[P+](c1ccccc1)(c1ccccc1)c1ccccc1
- growth [1]: 104%
- growth [2]: 53.9%
- growth [3]: 75.9%
- growth [4]: 45%
- growth [5]: 42.2%
- growth [6]: 52.1%
- growth [7]: -9.07% (active)
- growth [8]: 47.2%
- growth [9]: 28.7%
- growth [10]: 61.1%

SMILES: COc1cc2c(cc1OCCCN1CCN(CCCOc3cc4c(cc3OC)C(=O)N3CC(F)(F)C[C@H]3C=N4)CC1)N=C[C@@H]1CC(F)(F)CN1C2=O
- growth [1]: 101%
- growth [2]: 60.1%
- growth [3]: 2.55% (active)
- growth [4]: 47.2%
- growth [5]: 7.49% (active)
- growth [6]: 68.5%
- growth [7]: 20.6%
- growth [8]: 76.2%
- growth [9]: 12%
- growth [10]: 99.3%

SMILES: CCC(C(=O)[C@@H](C)[C@@H](O)[C@H](C)[C@@H]1O[C@@H]([C@@H](CC)C(=O)ONC(=O)c2ccccc2)CC[C@@H]1C)[C@H]1O[C@]2(C=CC(=O)[C@]3(CC[C@@](C)([C@H]4CC[C@](O)(CC)[C@H](C)O4)O3)O2)[C@H](C)C[C@@H]1C (stereo not given in full)
- growth [1]: 13.7%
- growth [2]: 20.6%
- growth [3]: 27.6%
- growth [4]: 21.1%
- growth [5]: -19% (active)
- growth [6]: 8.93% (active)
- growth [7]: -73.9% (active)
- growth [8]: -24.5% (active)
- growth [9]: 4.55% (active)
- growth [10]: 20.6%

SMILES: COc1ccc(Cc2cnc(NC(=O)c3cc(C)oc3C)s2)cc1
- growth [1]: 26.9%
- growth [2]: 13.6%
- growth [3]: -8.41% (active)
- growth [4]: 38.7%
- growth [5]: 35.8%
- growth [6]: 39.3%
- growth [7]: 25.8%
- growth [8]: 27.1%
- growth [9]: 39.9%
- growth [10]: 54.3%

SMILES: CC(C)=CCC[C@](C)(O)[C@H]1CC[C@]2(C)[C@@H]1CC[C@@H]1[C@@]3(C)C/C(=C/c4ccco4)C(=O)C(C)(C)[C@@H]3CC[C@]12C
- growth [1]: 110%
- growth [2]: 111%
- growth [3]: 92.7%
- growth [4]: 103%
- growth [5]: 101%
- growth [6]: 97.4%
- growth [7]: 102%
- growth [8]: 91.7%
- growth [9]: 101%
- growth [10]: 102%

SMILES: CC(=O)O[C@H]1CC2CCC3C(CC[C@@]4(C)C3C[C@H]([N+]3(C)CCCCC3)[C@@H]4OC(C)=O)[C@@]2(C)C[C@@H]1N1CCCCC1 (stereo not given in full)
- growth [1]: 118%
- growth [2]: 105%
- growth [3]: 99.6%
- growth [4]: 100%
- growth [5]: 90.8%
- growth [6]: 92.8%
- growth [7]: 112%
- growth [8]: 92.6%
- growth [9]: 95.2%
- growth [10]: 108%

SMILES: CC(C)(C)CC(C)(C)NC(=O)Nc1ncccc1OCc1ccccc1
- growth [1]: 86.2%
- growth [2]: 80.9%
- growth [3]: 91.5%
- growth [4]: 95.9%
- growth [5]: 96.4%
- growth [6]: 82.4%
- growth [7]: 92.8%
- growth [8]: 81.4%
- growth [9]: 90.7%
- growth [10]: 103%
